Screens (PubChem BioAssay)
Only some compounds are listed: those with a hit (about 6.1% of all), similar ones and a draw of the others.
D1 ag = human D1 receptor agonism; activation, % at 2 µM; HEK293 T-REx D1 cells, calcium flux, agonist mode; 360,000 compounds, 1% hits; in the data active = activation above about 30%; also: 0% is about no effect
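Inducible HEK293 T-REx D1 cells, force-coupled to calcium signalling, were plated at 4000 cells/well with tetracycline and held overnight at 30 C. After no-wash calcium dye loading, compound-evoked calcium rise over 180 s flagged agonists.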
D1 potentiator = human D1 dopamine receptor positive modulation; HEK293 TREx D1 cells, calcium flux, dopamine EC20 potentiation; P21728; 360,000 compounds, 0.036% hits; potentiation, % at 10 µM; in the data active = potentiation above about 30%; also: 0% is about no effect
ERG-DNA inh = ERG Ets/DNA interaction inhibition; 370,000 compounds, 0.028% hits; Potency, µM (series often up to 76.9 µM), inactives show top-dose FP activity, negative = inhibition, most hits filed as inhibitors; fluorescence polarization, His-ERG Ets domain / labelled DNA; active = well fitted inhibition curve with a large enough effect in the polarisation, with a control signal flat; inconclusive = small, poorly fitted or top-dose-only effect, or effect the other way, or a change in a side signal; inactive = no such curve, though single readings can be large or run the other way; the % refers to the polarisation;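 also: polarization taken with two DNA probes labelled with fluorescein and Texas red; potency is read from the fitted curve at half-maximal effect; % of control where 0% means no effect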
Target sequence (P11308 whole entry, looked up, the tested form may be a part): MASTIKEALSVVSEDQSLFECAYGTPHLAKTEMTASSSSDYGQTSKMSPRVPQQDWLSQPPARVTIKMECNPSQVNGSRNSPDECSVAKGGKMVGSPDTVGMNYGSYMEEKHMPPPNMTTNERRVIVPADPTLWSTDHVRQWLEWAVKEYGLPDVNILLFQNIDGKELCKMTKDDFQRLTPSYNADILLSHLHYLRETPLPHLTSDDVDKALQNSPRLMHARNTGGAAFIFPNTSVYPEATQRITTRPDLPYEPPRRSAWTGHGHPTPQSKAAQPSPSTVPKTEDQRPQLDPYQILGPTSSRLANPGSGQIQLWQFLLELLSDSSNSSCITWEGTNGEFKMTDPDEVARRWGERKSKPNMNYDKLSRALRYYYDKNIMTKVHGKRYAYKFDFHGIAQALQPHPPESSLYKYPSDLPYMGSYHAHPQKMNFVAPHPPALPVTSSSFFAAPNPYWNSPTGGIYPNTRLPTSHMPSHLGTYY
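His-tagged ERG Ets domain (1 uM in the protein solution; 300mM KCl, 50mM Tris-HCl, 1mM EDTA, 1mM DTT, pH 7.5) received compound, then a probe mix of 5 nM fluorescein-DNA and 100nM Texas-615-DNA. Fluorescence polarization was read for both dyes.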
D1 antagonist = antagonists of human D1 dopamine receptor. 360,000 compounds, 3.2% hits. activity change, negative = inhibition, % at 10 µM. AID 504652. P21728. HEK293 TREx D1 cells, calcium flux, dopamine EC80; active compounds read low; in the data active = activity change below about -30%; also: % is scaled to controls: 0 for no effect and ±100 for the full control effect
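HEK293 T-REx cells expressing inducible, force-coupled D1 receptor; no-wash Ca dye, 30–90 min RT. Cmpd → 180 s read at 1 Hz → EC80 DA → 180 s read.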
D3 ag = D3 dopamine receptor (human) agonism. 410,000 compounds, 0.58% hits. AID 652048. P35462. D3R DiscoveRx beta-arrestin cells, luminescence, 90 min. max activation, %; in the data active = max activation above about 30%; also: 0% is about no effect
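Cells at 1500/well, incubated overnight, then treated with pinned compounds (dopamine as control) for 90 min at 37 degrees C. DiscoveRx reagent added for 30 - 60 minutes at room temperature; luminescence read.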
D3 antag = D3 dopamine receptor (human) antagonism; P35462; max response, negative = inhibition, %; D3R cells, DiscoveRx beta-arrestin luminescence, antagonist mode; active compounds read low; 360,000 compounds, 2.5% hits; in the data active = max response below about -50%; inconclusive = no clear call, values can overlap the other calls; also: % is scaled to controls: 0 for no effect and ±100 for the full control effect
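Cells expressing the human receptor were seeded at 1500 cells/well, incubated overnight at 37 degrees C in 5% CO2, then exposed to library compounds with dopamine controls for 90 minutes at 37 degrees C before luminescent detection.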
* hit, by the source's call; ? = inconclusive; . = no result shown.

SMILES	D1 ag	D1 potentiator	ERG-DNA inh	D1 antagonist	D3 ag	D3 antag
O=c1[nH]cc(COCC(F)CCl)c(=O)[nH]1 (stereo not drawn)	4	2	-8%	-8	-4	0
COc1ccc(CCNC(=O)c2c(C)oc3ncn(CC(C)C)c(=O)c23)c(OC)c1	0	-4	-4%	-30*	2	.
CCOC(=O)c1c(NC(=O)CN2CCN(C(=O)c3ccco3)CC2)sc(C(N)=O)c1C	1	17	3%	-1	-6	5
COc1ccc(Cl)cc1NC(=O)CN(C)C(=O)c1cc2c(s1)CCCC2	6	-5	-1%	-38*	-15	-8
Cc1ccc(NNC(=O)c2ccno2)c(C)c1	0	5	-9%	-8	35*	2
OC(COc1ccc(CNCc2cccnc2)cc1)CN1CCc2ccccc2C1 (stereo not drawn)	5	-6	25%	-24	4	-103*
COCCCNC(=O)C1CCN(c2nc3ccc(C)cc3[nH]2)CC1	2	-2	-3%	-55*	3	.
Cc1c(C(=O)Nc2cc(F)cc(F)c2)cnn1-c1ccccc1	6	-8	1%	-32*	2	-3
CC1CCN(C(=O)c2cc(-c3ccc4c(c3)OCO4)on2)CC1	3	6	2%	-33*	5	8
CCOCc1c(C(=O)Nc2ccccc2N2CCN(C)CC2)oc2ccccc12	-1	0	-10%	-1	0	4
COCCn1c(-c2ccc(Cl)cc2)nc2c(c(=O)c3ccccc3n2C)c1=O	1	3	.	9	.	.
Cc1cccc(N(C)S(=O)(=O)c2cc(-c3cnc(C4CC4)o3)ccc2C)c1	19	1	0%	-32*	-10	.
Cc1ccc(CNC(=O)c2ccc(N3CCC4(CC3)CC(c3ccccc3)=NO4)c([N+](=O)[O-])c2)cc1	0	0	-2%	-4	-5	-61*
CC(C)NOC(=O)c1ccc(Cl)cc1	6	1	3%	2	2	2
c1cncc(-c2nc(Oc3ccc(-c4nnco4)cc3)c3c4c(sc3n2)CCCC4)c1	0	-1	.	2	.	.
COc1ccc(-c2cc(-c3ccccc3)nc(N3CCCC3)n2)cc1OC	4	-5	1%	-7	41*	49
OC(COc1ccc(OCc2ccccc2)cc1)CN1CCCCC1 (stereo not drawn)	17	-7	.	7	-16	8
CC(/C=C1\SC(=S)N(CC(=O)O)C1=O)=C\c1ccccc1	3	-1	-13%	2	7	10
CC(Sc1nc(=O)cc(N)n1CCc1ccccc1)C(=O)Nc1cccc(Cl)c1 (stereo not drawn)	2	-5	-1%	6	6	.
O=C1NN=C(c2ccccc2)CC1c1ccc(Cl)cc1Cl (stereo not drawn)	0	-5	4%	-15	4	5
Cc1ccccc1OCCOCCN1CCCCCC1	2	0	-16%	-3	-12	?
O=C(CCN1CCN(CC(=O)Nc2ccccc2F)CC1)Nc1ccccc1F	2	-1	-4%	10	-25	0
CC(NC(=O)c1cc(COc2ccc3ncccc3c2)on1)c1ccc(F)cc1 (stereo not drawn)	17	-2	1%	-26	7	22
COc1nc(Cc2ccc(Cl)cc2)nc2ccccc12	13	-4	-6%	-13	6	15
CCOC(=O)C1CCN(Cc2cnc(Oc3ccc(C(C)(C)C)cc3)s2)CC1	30	-6	1%	8	-1	-93*
CCOC(=O)N1CCN(S(=O)(=O)N2CCCC(C(=O)NCCc3ccc(Cl)cc3)C2)CC1 (stereo not drawn)	5	-3	6%	-41*	-11	2
O=C(CSc1n[nH]c(=O)n1C1CC1)c1ccc(F)cc1	5	-2	-1%	-9	-21	-60*
OCC1(Cc2ccccc2)CCN(Cc2ccc(-c3ccco3)cc2)CC1	8	3	2%	5	-31	-85*
